# Screening data deposited in PubChem BioAssay by Johns Hopkins Ion Channel Center.
# KCNQ2 inh: rat KCNQ2 potassium channel inhibitors, primary screen, cell-based, CHO-K1, FluxOR thallium flux, B-score. Potassium voltage-gated channel subfamily KQT member 2 (Rattus norvegicus), O88943. 20 min; hits give low values. B-score at 10 µM. 310,000 compounds, 1.1% hits. AID 2156, 2009;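 active = fluorescence ratio B-score at most minus 3 library SDs, with starting brightness B-score within 2 library SDs, cut at about -5.5 in these data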
# Target sequence (O88943 whole entry, looked up): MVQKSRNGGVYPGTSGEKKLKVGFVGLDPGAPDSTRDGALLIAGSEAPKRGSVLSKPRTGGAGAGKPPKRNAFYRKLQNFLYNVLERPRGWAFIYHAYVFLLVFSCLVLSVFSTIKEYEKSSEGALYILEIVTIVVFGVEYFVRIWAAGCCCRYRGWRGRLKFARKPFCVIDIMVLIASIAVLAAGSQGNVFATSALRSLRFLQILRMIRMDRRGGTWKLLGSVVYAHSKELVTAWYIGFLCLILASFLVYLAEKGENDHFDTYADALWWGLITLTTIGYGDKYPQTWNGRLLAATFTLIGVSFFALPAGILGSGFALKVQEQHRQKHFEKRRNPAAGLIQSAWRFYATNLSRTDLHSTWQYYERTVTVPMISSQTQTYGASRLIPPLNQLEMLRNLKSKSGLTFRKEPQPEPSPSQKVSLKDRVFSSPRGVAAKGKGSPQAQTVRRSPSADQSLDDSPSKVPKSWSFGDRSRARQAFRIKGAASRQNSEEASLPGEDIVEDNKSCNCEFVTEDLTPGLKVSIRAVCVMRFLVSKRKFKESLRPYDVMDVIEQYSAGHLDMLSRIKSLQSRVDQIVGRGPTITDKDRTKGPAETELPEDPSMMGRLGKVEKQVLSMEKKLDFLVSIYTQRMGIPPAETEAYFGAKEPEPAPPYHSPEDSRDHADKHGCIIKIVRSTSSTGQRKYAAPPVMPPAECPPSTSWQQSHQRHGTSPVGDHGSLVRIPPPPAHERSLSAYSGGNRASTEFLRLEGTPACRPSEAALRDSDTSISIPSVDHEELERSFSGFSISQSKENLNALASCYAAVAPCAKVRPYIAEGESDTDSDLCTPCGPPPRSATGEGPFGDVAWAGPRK
# KCNQ2 enhance: potentiators of rat KCNQ2 potassium channel; CHO-K1 KCNQ2, FluxOR thallium flux fluorescence; hits give high values; Potassium voltage-gated channel subfamily KQT member 2 (Rattus norvegicus), O88943; 310,000 compounds, 0.54% hits; AID 2239, 2010; B-score at 10 µM;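 active = fluorescence ratio B-score at least 3 SD of library B-scores, with initial fluorescence B-score within 3 of them, cut at about 5.3 in these data; same plate scores as AID 2156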;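 note: B-score of peak minus minimum over baseline fluorescence ratio after K+ and Tl+ stimulus; positive B-score means potentiation of KCNQ2 with more thallium influx and brighter signal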
# * marks the source's active call; other numbers are inactive results; i = inactive; · = no result shown. This is a sample that favours compounds with a hit; in the whole collection about 1.6% have one here.
SMILES,KCNQ2 inh,KCNQ2 enhance
COc1ccccc1NC(=O)C1=C(C)Nc2ncnn2C1c1ccccc1C (configuration not stated),i,0.97
Cc1ccccc1Cn1ccc(-c2ccc3c(c2)OCO3)n1,-6.7*,-6.7
Cc1cc(OC(C)C(=O)N2CCN(c3ccc(F)cc3)CC2)c2c(C)cc(=O)oc2c1 (configuration not stated),i,·
O=C1C(=O)N(C2CCS(=O)(=O)C2)C(c2cccc(O)c2)/C1=C(/O)c1ccc(Cl)cc1 (configuration not stated),i,0.64
Clc1nnc(NN=C2CCCC2)c2ccccc12,i,9.5*
O=C(Cc1ccc(S(=O)(=O)N2CCOCC2)s1)NCCc1ccc(F)cc1,i,·
COc1cc(/C=C/C(=O)Nc2cc(S(=O)(=O)N3CCOCC3)ccc2N2CCCC2)cc(OC)c1OC,i,·
Cc1ccc(NC(=O)C2CCCN2c2nn3c(=O)cc(C)nc3s2)cc1 (configuration not stated),i,·
Cc1cc(C)c(NC(=O)Nc2ccccc2C)c(Cl)c1,i,0.11
CC(C)Sc1nc(N2CCOCC2)c2c(c1C#N)CC(C)(C)SC2,-6.2*,-6.2
O=C(Cc1cccs1)NCCSc1c(-c2ccc(Cl)cc2)[nH]c2ccccc12,-7.1*,-7.1
CCN(CC(=O)NCc1cccs1)C(=O)c1cccc(S(=O)(=O)NC)c1,i,·
COc1cc(/C=C2\SC(=Nc3ccccc3)N(Cc3ccco3)C2=O)ccc1OC(C)C(=O)O (configuration not stated),i,·
Cc1cccc(NC(=O)CSc2nnc(-c3ccncc3)n2CC2CCCO2)c1 (configuration not stated),i,1.4
COc1cc(OC)cc(C(=O)Nc2nc(CC(=O)NC(C)c3ccccc3)cs2)c1 (configuration not stated),-6.3*,-6.3
CCOC(=O)C1=C(CBr)NC(=O)NC1C (configuration not stated),i,·
CC12CCC(=O)N1C(C(=O)Nc1cc(C(F)(F)F)ccc1N1CCCCC1)CS2 (configuration not stated),-6*,-6
CCC(C)c1ccccc1OCCCCN1CCCC1 (configuration not stated),i,1.3
COc1ccc(-n2nc(C(=O)NCC(=O)N3CCN(c4ccccn4)CC3)c3ccccc3c2=O)cc1,-8.2*,-8.2
COc1ccc(CNC(=O)C/C(C)=N/NC(=O)COc2cccc(C)c2)cc1,i,·
COc1ccccc1NC(=O)c1ccc(COc2ccccc2OC)o1,i,·
Brc1ccc(/C=N/Nc2ccc3ccccc3n2)cc1,i,1.6
O=C(CSc1nc2ccccc2nc1N1CCOCC1)N1CCN(c2ccccc2)CC1,i,0.21
O=C(NCCNC(=O)c1ccc(-c2ccc(Cl)c(Cl)c2)o1)c1cnccn1,i,·
COc1ccc(S(=O)(=O)N2CC(C)N(C(=O)N3CCOCC3)C2)cc1 (configuration not stated),i,·
SMILES,KCNQ2 inh,KCNQ2 enhance
COCCn1c(NCc2ccco2)nc2c1c(=O)[nH]c(=O)n2C,i,0.02
COc1ccc(CCN(Cc2cc3cc(C)c(C)cc3nc2Cl)C(=O)C2CC2)cc1,-6.5*,-6.5
CCN(CC(=O)NCc1cccs1)C(=O)c1ccc(NS(=O)(=O)c2ccc(F)cc2)cc1,i,1.2
O=C1OCC(c2ccc(Cl)s2)=C1c1ccccc1[N+](=O)[O-],i,·
Clc1ccc(CN2CCC(Cc3ccccc3)CC2)cc1,i,·
Cc1cc(C(=O)Nc2ccc3c(c2)CCC3)ccc1[N+](=O)[O-],i,0.01
Cc1cc(Sc2ncnc(N)c2[N+](=O)[O-])ncn1,-5.9*,-5.9
c1ccc(Oc2cnc3ccccc3n2)cc1,i,2.2
COC(=O)c1ccccc1NC(=O)c1ccc(COc2ccc(C)c(C)c2)o1,-6.6*,-6.6
COc1ccc(C)cc1NCc1cccc(OC)c1OC,i,·
Cc1nn(C(C)C(=O)N2CCN(c3ccccn3)CC2)c(=O)c2cc3occc3n12 (configuration not stated),i,1
COC(=O)C1=C(C)N(Cc2ccccc2)C(=NCCCCO)N[C@H]1CCc1ccccc1,i,·
OC(CNCC1CCCO1)COc1ccc(OCC(O)CNCC2CCCO2)cc1 (configuration not stated),i,0.91
CCC1CCCCN1C(=O)COc1c(Br)cc(Br)c2cccnc12 (configuration not stated),-7.8*,-7.8
COC(=O)CNC(c1ccccc1)c1cc(C)ccc1NS(=O)(=O)c1ccc(C)cc1 (configuration not stated),i,·
COc1ccc(N(C)S(=O)(=O)c2cccc(C(=O)NC3CCCC(C)C3C)c2)cc1 (configuration not stated),-7.3*,-7.3
COc1cccc2cc(C(=O)NCCc3ccccc3)oc12,i,·
COc1cccc(C2c3c(oc4ccc(Cl)cc4c3=O)C(=O)N2c2cc(C)on2)c1OC (configuration not stated),-7.2*,-7.2
C/C(=N\NC(=O)c1ccccc1F)c1cccc(NC(=O)c2ccc(C)cc2)c1,i,·
CC1(C)CC(=O)C(C2=NC3(CCCCCC3)Cc3ccccc32)=C(O)C1,-5.8*,-5.8
CCOC(=O)/C(=C\c1ccccc1)C(=O)c1cc(C(C)=O)c(Nc2ccccc2)s1,-8.1*,-8.1
Cc1cc(C)c(C(=O)N2CCC(N3CCC(C(=O)NC(C)C)CC3)CC2)o1,i,0.07
COc1cc(C(=O)OCC(=O)Nc2cccc(S(=O)(=O)N3CCOCC3)c2)ccc1OCC(C)C,i,1.8
CN1CCN(C(CNC(=O)C(=O)NC2CCCC2)c2ccc(F)cc2)CC1 (configuration not stated),i,0.07
COc1ccc(Cl)cc1NC(=O)CCc1nnc2ccc(N3CCC4(CC3)OCCO4)nn12,i,·
SMILES,KCNQ2 inh,KCNQ2 enhance
Cc1cc(NS(=O)(=O)c2ccc(NC(=O)/C=C/c3cccc(Cl)c3)cc2)no1,i,0.51
Cc1ccccc1NC(=O)COc1ccccc1C,i,·
CC[C@H](NC(=O)c1c(C)c(-c2ccccc2)nc2ccccc12)c1ccccc1,-11*,-11
CN(C)CCNC(=O)c1ccc(COc2ccc(Cl)cc2Cl)cc1,-7.6*,-7.6
Cn1nc(C(=O)NC2CCCCC2)c2c1-c1ccccc1SC2,i,·
CCCN1CCc2c(sc3nc(SC)n(-c4ccccc4)c(=O)c23)C1,i,·
COc1ccc(-n2nc(C(=O)NCC(=O)N3CCN(c4ccccn4)CC3)c3ccccc3c2=O)cc1OC,i,·
Cc1[nH]c2ccc(C(=O)N3CCN(c4ccccc4Cl)CC3)cc2c1C,-6.5*,-6.5
c1ccc(-c2nnc(-c3c[nH]c4ccccc34)nc2-c2ccccc2)cc1,-6.8*,-6.8
Cc1oc(-c2ccc(Cl)cc2)nc1CN1CCC(C(=O)NCCCN2CCOCC2)CC1,i,0.21
O=C(NN1C(=O)/C(=C/c2ccc(O)c(O)c2)SC1=S)c1ccccc1,i,·
O=C(Nc1ccc(NC(=O)C2CCCCC2)nc1)c1cccc(F)c1,i,·
Clc1ccc(SCc2cc(-c3ccc(Cl)cc3)on2)cc1,-7.5*,-7.5
O/N=C/c1cn(-c2ccccc2)nc1-c1cccnc1,i,·
